Read-out in test [1]: serum amyloid A (SAA), SAA1 (gene 6288)
In words: BSK_CASM3C_SAA: BioMAP Diversity Plus: CASM3C Assay for serum amyloid A (SAA) Biomarker Activity (AID 2283049).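 Also: SAA protein level quantified by ELISA.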 To be noted: primary human coronary artery smooth muscle cells; actives raise or lower the signal.

Test [2] is described as follows: BSK_CASM3C_SRB: Viability Assessment in the BioMAP Diversity Plus: CASM3C Assay (AID 2283050).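 Also: cells exposed to compound for 24 h.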 To be noted: primary human coronary artery smooth muscle cells.
Read-out in test [3]: Thrombomodulin, THBD (gene 7056)
In words: BSK_CASM3C_Thrombomodulin: BioMAP Diversity Plus: CASM3C Assay for Thrombomodulin Biomarker Activity (AID 2283051).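 Also: thrombomodulin protein level measured by ELISA 24 h after dosing.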 The following applies: primary human coronary artery smooth muscle cells; actives raise or lower the signal.

Read-out in test [4]: Tissue Factor, F3 (gene 2152)
The experiment in a line: BSK_CASM3C_TissueFactor: BioMAP Diversity Plus: CASM3C Assay for Tissue Factor Biomarker Activity (AID 2283052).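 Also: cell surface tissue factor protein level read by ELISA.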 To be noted: primary human coronary artery smooth muscle cells; actives raise or lower the signal.

Read-out in test [5]: Interferon-gamma inducible Protein 10 (IP10), CXCL10 (gene 3627)
The experiment in a line: BSK_hDFCGF_IP10: BioMAP Diversity Plus: hDFCGF Assay for Interferon-gamma inducible Protein 10 (IP10) Biomarker Activity (AID 2283053). To be noted: primary human foreskin fibroblasts; actives raise or lower the signal. Put shortly: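 Chemical-treated human skin fibroblasts (primary) were sampled at 24 h for IP-10 by ELISA. Both increases and decreases relative to DMSO were scored.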

Read-out in test [6]: Urokinase-type plasminogen activator receptor (uPAR), PLAUR (gene 5329)
The experiment in a line: BSK_CASM3C_uPAR: BioMAP Diversity Plus: CASM3C Assay for Urokinase-type plasminogen activator receptor (uPAR) Biomarker Activity (AID 2283054).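 Also: cell-surface uPAR protein level quantified by ELISA.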 To be noted: primary human coronary artery smooth muscle cells; actives raise or lower the signal.

Read-out in test [7]: Vascular cell adhesion molecule 1 (VCAM1), VCAM1 (gene 7412)
In words: BSK_CASM3C_VCAM1: BioMAP Diversity Plus: CASM3C Assay for Vascular cell adhesion molecule 1 (VCAM1) Biomarker Activity (AID 2283055).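 Also: VCAM-1 protein level quantified by ELISA on the cells.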 To be noted: primary human coronary artery smooth muscle cells; actives raise or lower the signal.

Read-out in test [8]: Collagen III, COL3A1 (gene 1281)
The experiment in a line: BSK_hDFCGF_CollagenIII: BioMAP Diversity Plus: hDFCGF Assay for Collagen III Biomarker Activity (AID 2283056). To be noted: primary human foreskin fibroblasts; actives raise or lower the signal. In short, it runs like this:
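Cells: human foreskin fibroblasts, primary. Dosing followed by 24 h incubation, then ELISA for collagen III. Both increases and decreases scored relative to DMSO.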

Read-out in test [9]: Interleukin-8 (IL8), CXCL8 (gene 3576)
The experiment in a line: BSK_hDFCGF_IL8: BioMAP Diversity Plus: hDFCGF Assay for Interleukin-8 (IL8) Biomarker Activity (AID 2283058). To be noted: primary human foreskin fibroblasts; actives raise or lower the signal. Put shortly: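 IL-8 levels from compound-treated primary human fibroblasts were read by ELISA at 24 h, with DMSO serving as baseline for bidirectional fitting.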

The nature of test [10]: BSK_hDFCGF_Proliferation: Cell Proliferation Assessment in the BioMAP Diversity Plus: hDFCGF Assay (AID 2283059).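 Also: curves fitted for both rise and fall of signal versus DMSO baseline.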 The following applies: primary human foreskin fibroblasts. In short, it runs like this: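 This proliferation readout used SRB total-protein staining of human foreskin fibroblasts […], normalized to DMSO with bidirectional curve fitting.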
Read-out in test [11]: Macrophage colony-stimulating factor (MCSF), CSF1 (gene 1435)
In words: BSK_hDFCGF_MCSF: BioMAP Diversity Plus: hDFCGF Assay for Macrophage colony-stimulating factor (MCSF) Biomarker Activity (AID 2283060). To be noted: primary human foreskin fibroblasts; actives raise or lower the signal. In short, it runs like this: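 M-CSF levels, determined by ELISA, are taken at 24 h after dosing human skin fibroblasts. Responses in either direction are fitted with DMSO serving as the baseline.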

A short description of test [12]: BSK_hDFCGF_SRB: Viability Assessment in the BioMAP Diversity Plus: hDFCGF Assay (AID 2283061).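 Also: cells exposed to compound for 24 h before the read.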 To be noted: primary human foreskin fibroblasts. In short, it runs like this: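 Cells were dosed with test chemical, cultured 24 h, fixed with 10% TCA, then stained with 0.1% SRB and read at 560 nm. The fibroblasts were human foreskin primary cells, and DMSO served as baseline.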

Read-out in test [13]: TIMP metallopeptidase inhibitor 1 (TIMP1), TIMP1 (gene 7076)
The experiment in a line: BSK_hDFCGF_TIMP1: BioMAP Diversity Plus: hDFCGF Assay for TIMP metallopeptidase inhibitor 1 (TIMP1) Biomarker Activity (AID 2283062). To be noted: primary human foreskin fibroblasts; actives raise or lower the signal. Put shortly: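 Fibroblasts from human foreskin are treated with test chemical and harvested at 24 h. TIMP-1 is quantified by ELISA, and gain or loss of signal is scored against DMSO.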

Read-out in test [14]: Monokine induced gamma interferon (MIG), CXCL9 (gene 4283)
In words: BSK_hDFCGF_MIG: BioMAP Diversity Plus: hDFCGF Assay for Monokine induced gamma interferon (MIG) Biomarker Activity (AID 2283063). To be noted: primary human foreskin fibroblasts; actives raise or lower the signal. In short, it runs like this:
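MIG signal, determined by ELISA, reflects 24 h chemical exposure of human skin primary fibroblasts. DMSO serves as negative control and baseline.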

Read-out in test [15]: Matrix Metallopeptidase 1 (MMP1), MMP1 (gene 4312)
The experiment in a line: BSK_hDFCGF_MMP1: BioMAP Diversity Plus: hDFCGF Assay for Matrix Metallopeptidase 1 (MMP1) Biomarker Activity (AID 2283064). To be noted: primary human foreskin fibroblasts; actives raise or lower the signal. Put shortly: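 ELISA read-out of MMP1 from human foreskin fibroblasts (primary skin cells), 24 h post-dose. Gain or loss of signal was fitted bidirectionally versus DMSO negative control; cytotoxicity was checked by SRB in parallel cultures.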

Read-out in test [16]: Vascular cell adhesion molecule 1 (VCAM1), VCAM1 (gene 7412)
The experiment in a line: BSK_hDFCGF_VCAM1: BioMAP Diversity Plus: hDFCGF Assay for Vascular cell adhesion molecule 1 (VCAM1) Biomarker Activity (AID 2283065).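 As to AC50: VCAM-1 protein level quantified by ELISA after 24 h chemical exposure.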 To be noted: primary human foreskin fibroblasts; actives raise or lower the signal. In short, it runs like this: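 Cells are dosed, cultured for 24 h, then VCAM-1 is quantified by ELISA; signal increases and decreases are both fitted relative to DMSO.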

Read-out in test [17]: Plasminogen activator inhibitor-1 (PAI1), SERPINE1 (gene 5054)
In words: BSK_hDFCGF_PAI1: BioMAP Diversity Plus: hDFCGF Assay for Plasminogen activator inhibitor-1 (PAI1) Biomarker Activity (AID 2283066). To be noted: primary human foreskin fibroblasts; actives raise or lower the signal. Put shortly:
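Human skin fibroblast cultures receive chemical for 24 h before PAI-1 is measured by ELISA; signal changes are fitted bidirectionally against DMSO-treated wells.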

Read-out in test [18]: Intercellular Adhesion Molecule 1 (ICAM1), ICAM1 (gene 3383)
In words: BSK_KF3CT_ICAM1: BioMAP Diversity Plus: KF3CT Assay for Intercellular Adhesion Molecule 1 (ICAM1) Biomarker Activity (AID 2283067). The following applies: primary human keratinocytes with fibroblasts; actives raise or lower the signal. In short, it runs like this:
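Dose the keratinocyte/fibroblast co-culture, wait 24 h, measure ICAM-1 by ELISA, then fit increases or decreases against DMSO. Cytotoxicity is checked in parallel cultures by SRB total-protein staining.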

Read-out in test [19]: Interferon-gamma inducible Protein 10 (IP10), CXCL10 (gene 3627)
In words: BSK_KF3CT_IP10: BioMAP Diversity Plus: KF3CT Assay for Interferon-gamma inducible Protein 10 (IP10) Biomarker Activity (AID 2283068). To be noted: primary human keratinocytes with fibroblasts; actives raise or lower the signal. In short, it runs like this:
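Signal is secreted/surface IP-10 by ELISA in a human primary skin co-culture of keratinocytes and foreskin fibroblasts, taken 24 h post-dosing; DMSO served as negative control.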

Read-out in test [20]: Epidermal growth factor receptor (EGFR), EGFR (gene 1956)
The experiment in a line: BSK_hDFCGF_EGFR: BioMAP Diversity Plus: hDFCGF Assay for Epidermal growth factor receptor (EGFR) Biomarker Activity (AID 2283057). The following applies: primary human foreskin fibroblasts; actives raise or lower the signal. Put shortly: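 Cell-based multiplexed assay in primary human foreskin fibroblasts. EGFR is read by ELISA 24 h after treatment and compared with DMSO controls.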

Activity calls are given as the source filed them. The calls were made as follows: active = hit-call score of the fitted dose curve at least 0.9, where 1 is the maximum; inactive = score below 0.9.

With `CCCCCOC(=O)COc1cc(N2C(=O)C3=C(CCCC3)C2=O)c(F)cc1Cl`, the outcome in test [1], in test [2], in [3], in test [4], in [6] and in [9] was inactive. Moreover, the result in test [12], in test [13], in [15], in test [17] and in test [18] was inactive. Also, the concentration at half-maximal activity (AC50) – broadly, the concentration at which the activity in the assay is half-maximal – in test [5] was 17.9 µM (active); in test [7], 5.55 µM (active); in test [8], 15.4 µM (active); in [10], 22.7 µM (active); in test [11], 20 µM (active); in test [14], 4.64 µM (active). Further, the concentration at half-maximal activity (AC50) was 14 µM (active) in test [16] and 31.9 µM (active) in test [19].

For the compound `COC(=O)c1ccccc1C(=O)O`, the outcome in [1], in test [2], in test [3], in test [4], in test [6] and in test [7] was inactive. Moreover, the result in test [8], in [20], in test [9], in [10], in [11] and in [12] was inactive. The result in test [14], in test [15], in test [16], in test [17] and in [18] was inactive. Moreover, the half-maximal activity concentration (AC50) is 31.5 µM (active) in [5], 6.58 µM (active) in test [13] and 10.4 µM (active) in test [19].

In the case of `O=C(O)C1(C(=O)Nc2ccc(Cl)cc2Cl)CC1`, the outcome in test [1], in test [2], in [3], in test [4], in test [5] and in test [6] was inactive. The outcome in [7], in test [20], in test [9], in [10], in test [11] and in [12] was inactive. Besides, the result in test [13], in test [15], in [16], in [17], in test [18] and in test [19] was inactive. The AC50 in [8] is 24.5 µM (active).

As to `C=CCOC(Cn1ccnc1)c1ccc(Cl)cc1Cl` (stereo not given), the outcome in test [1], in test [2], in test [3], in test [4], in [6] and in test [7] was inactive. For the same compound, the outcome in [8], in test [20], in [9], in [10], in test [11] and in test [12] was inactive. The outcome in test [15], in [16] and in [18] was inactive. The half-maximal activity concentration (AC50) was 27 µM (active) in test [5], 30 µM (active) in test [13], 13.9 µM (active) in test [17] and 5.07 µM (active) in test [19].

For the compound `CC(=O)[C@H]1CC[C@H]2[C@@H]3CCC4=CC(=O)CC[C@]4(C)[C@H]3CC[C@]12C`, the outcome in test [1], in test [2], in test [3], in [4], in test [5] and in test [6] was inactive. The result in test [7], in [20], in test [9], in test [11], in test [12] and in test [13] was inactive. Further, the result in [15], in test [16], in test [17], in test [18] and in test [19] was inactive. Further, the AC50 is 24 µM (active) in test [8] and 14.7 µM (active) in test [10].

On to `CCC(C)OC(=O)N1CCCCC1CCO` (stereo not given), for which the result in test [1], in test [2], in [3], in test [4], in test [5] and in test [6] was inactive. Besides, the outcome in test [7], in test [8], in test [20], in [9], in test [10] and in test [11] was inactive. In addition, the result in test [12], in [13], in test [15], in test [16], in [17] and in test [18] was inactive. Moreover, the outcome in test [19] was inactive.

The values above are taken from PubChem BioAssay (EPA / NIEHS).
